Results on 13 compounds are retold here after PubChem BioAssay (NCI).

The panel holds about 83,000 compounds, 20% with a hit somewhere; the sample as a whole holds those more often.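 96-well plates, one dose, 48 hours. Percent growth reported; active if below 10.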 Unmarked numbers belong to inactive results. The source made the active and inactive calls.

The experiment relates to MDA-MB-468 breast. Description: NCI-60 one-dose screen, 48 h (100 = growth as untreated, 0 = no growth, -100 = all killed). Particulars: 10 µM unless noted.

Regarding `CCCCN(CCCC)CCCN=c1nc2c(c(N)n1-c1ccccc1)c(=S)n(-c1ccccc1)c(=S)n2-c1ccccc1`, the growth was -89.9% (active). For the compound `CCN(Cc1ccccc1)c1ccc(SC#N)cc1`, the growth is 72.3%. Consider `CCN(CC)S(=O)(=O)c1ccc(S(=O)(=O)N2CCC[C@@H](C(=O)N3CCN(C(=O)OC(C)(C)C)CC3)C2)cc1`, for which the growth is 15.6%. For the compound `CCC(CC(C)C)Nc1ccc(NC(CC)CC(C)C)cc1` (stereo not drawn), the growth was 71.3%. Consider `COc1cccc(-c2nc3sccn3c2-c2ccnc(NCCN3CCCN(C)S3(=O)=O)n2)c1`, for which the growth was 75.6%. The figure for `COc1ccc(OC)c([N+](=O)[O-])c1C=O` is 81.9%; for `COc1ccc(-n2nc(C)c3c(Nc4ccc(NC(=O)Nc5cc(C(F)(F)F)ccc5F)cc4)ncnc32)cc1` it is 29.6%; for `CCOc1nc(-c2ccccc2)cc2c(O)c(C(=O)NC(C)C)[nH]c(=O)c12` it is 101%. In the case of `O=C1c2cccc3cccc(c23)C(=O)N1CC#Cc1ccc2c3c(cccc13)C(=O)N(CCN1CCNCC1)C2=O`, the growth is 111%.

Turning to `COc1ccc(/C=C2\Oc3cc(OCCCCCN4CCCCC4)ccc3C2=O)cc1OC`, the growth was 57.6%. With `CCOc1ccc(N(C)c2ccc(/C=C/C3=[N+](C)c4ccccc4C3(C)C)cc2)cc1`, the growth is 6.26% (active). For the compound `[2H]C([2H])([2H])Oc1ccc(F)cc1/C=C/C(=O)/C=C(/C=C/c1cc(F)ccc1OC([2H])([2H])[2H])OB(F)F`, the growth was 69.5%.

As for `Cc1cccc(N2C(=O)/C(=C/C(Cl)=C/c3ccc([N+](=O)[O-])cc3)SC2=S)c1C`, the growth is 11.6%.
